Screening data: PubChem, National Center for Advancing Translational Sciences (NCATS)
Most compounds without a hit are left out; they make up all but 9.5% or so of the library.
Tau FP inhib: inhibitors of human tau fibril formation; P10636; K18 P301L tau heparin fibrillization, Alexa594 FP, 6 h; Potency, µM (highest dose often 57.7 µM), without a hit: at the highest dose activity, negative = inhibition, actives largely listed as inhibitors; hit rate 0.39% among 280,000; also: nearly all actives have a fitted effect of over 55% in size
Target sequence (P10636 561-689 P618L limits assumed): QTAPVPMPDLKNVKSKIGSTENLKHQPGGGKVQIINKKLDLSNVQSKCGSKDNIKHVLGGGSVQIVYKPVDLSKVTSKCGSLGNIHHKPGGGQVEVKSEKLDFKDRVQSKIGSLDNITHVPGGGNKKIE
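Human tau K18 […] P301L fragment, 15 uM unlabeled plus 0.24 uM Alexa 594-labeled tau (final), with compound and 20 uM heparin in 100 mM sodium acetate pH 7; 6 hr at 37 C, then Alexa 594 FP read.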
ALDH1A1 inh: inhibitors of human aldehyde dehydrogenase 1A1. AID 1030. Purified ALDH1A1, NADH fluorescence, propionaldehyde substrate. Potency, µM (highest dose often 75.3 µM), for inactives: at the top dose activity, negative = inhibition, actives largely listed as inhibitors. hit rate 7.3% among 220,000. P00352; active = well fitted inhibition curve with a large enough effect, not every such curve was filed as active; inconclusive = small, poorly fitted or top-dose-only effect, or another doubt; inactive = no such curve, though single readings can be large or run the other way;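 also: plate controls were no enzyme wells and a reference inhibitor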
Tau fluor counter: counter-screen for tau fibril formation inhibitors. tau K18 P301L Alexa594 fluorescence, heparin fibrillization. Potency, µM (titrated, usually from 57.7 µM), for the others: at the highest dose activity change, negative = decrease. hit rate 0.93% among 280,000. AID 1463; also: nearly all actives have a fitted effect of over 55% in size
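Human K18 P301L tau (15 uM unlabeled plus 0.24 uM Alexa 594-labeled, final) in 100 mM sodium acetate pH 7 was mixed with compound and 20 uM heparin and incubated 6 hr at 37 C.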
NPSR antagonist: antagonists of human neuropeptide S receptor cAMP signaling. Q6W5P4. hit rate 1% among 220,000. CHO-NPSR cells, cAMP TR-FRET, antagonist mode. AID 1461. Potency, µM (doses to about 38.3 µM), inactives show top-dose activity change, negative = inhibition, actives largely listed as inhibitors; also: nearly all actives have a fitted effect of over 50% in size
HPGD block: HPGD (human) dehydrogenase inhibition | purified HPGD, NADH fluorescence kinetic, PGE2 substrate | AID 894 | Potency, µM, inactives show at the top dose activity change, negative = inhibition, most hits filed as inhibitors | hit rate 4.3% among 150,000; active = well fitted inhibition curve with a large enough effect, not every such curve was filed as active; inconclusive = small, poorly fitted or top-dose-only effect, or another doubt; inactive = no such curve, though single readings can be large or run the other way
Target sequence (P15428 whole entry, looked up): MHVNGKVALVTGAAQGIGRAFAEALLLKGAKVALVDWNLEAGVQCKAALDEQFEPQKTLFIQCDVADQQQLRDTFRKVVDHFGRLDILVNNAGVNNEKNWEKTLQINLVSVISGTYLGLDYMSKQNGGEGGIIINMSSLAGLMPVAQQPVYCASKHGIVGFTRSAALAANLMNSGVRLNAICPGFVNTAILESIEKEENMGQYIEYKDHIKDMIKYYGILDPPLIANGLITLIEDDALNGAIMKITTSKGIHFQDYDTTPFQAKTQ
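20 nM HPGD preincubated 15 min at room temperature with compound in 50 mM Tris-HCl pH 8, 0.01% Tween 20. Started with 1 mM NAD+ and 30 uM prostaglandin E2; NADH fluorescence (360/450 nm) read 5 times over 30-s intervals, last minus first.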
Tau fibril ThT: inhibitors of human tau fibril formation, thioflavin T binding. P10636. recombinant tau K18 P301L (four-repeat tau fragment), heparin-induced fibrillization, ThT fluorescence. Potency, µM (highest dose often 57.4 µM), inactives show top-dose activity, negative = inhibition, usual class: inhibitors. hit rate 2.1% among 270,000. AID 1460; also: nearly all actives have a fitted effect of over 55% in size
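Heparin-induced fibrillization of the P301L-mutant K18 repeat-domain fragment of human tau was followed by ThT binding in quantitative high-throughput format.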
The depositor's hits bear a star; ? = inconclusive; nt = no result given; [ ] = another dose, or the depositor's remark. Unless noted, calls follow the shape of the dose curve; as a rule, active = well fitted curve in the direction sought with a large enough effect; inconclusive = small, poorly fitted or top-dose-only effect, or another doubt; inactive = no such curve, though single readings can be large; an effect the other way counts as inactive or inconclusive. Unless noted, % is scaled to controls: 0 for no effect and ±100 for the full control effect; potency is read from the fitted curve at half-maximal effect.

SMILES	Tau FP inhib	ALDH1A1 inh	Tau fluor counter	NPSR antagonist	HPGD block	Tau fibril ThT
NCCNc1ncnc2ccc(Cl)cc12	nt	-7%[13.5 µM]	nt	nt	-12%	nt
S=c1[nH]nc(-c2ccco2)n1/N=C/c1ccc(Cl)cc1Cl	9%	?	-23%	-20%[46.1 µM]	2.2µM*	?
CN(C)/C=C/C(=O)/C=C/c1cn(-c2ncc(C(F)(F)F)cc2Cl)c2ccccc12	1%	-5%	-17%	?	14µM*	?
Clc1ccc(-c2cnn3c(-c4ccncc4)ccnc23)cc1	2%	8%	1%	0%	nt	2.5µM*
CCOC(=O)c1c(CC(C)C)csc1/N=C/C1C(=O)CCCC1=O	-5%	11µM*	-18%	-15%	nt	?
NS(=O)(=O)c1ccc(CCNc2ncnc3c2cnn3-c2cccc(Cl)c2)cc1	?	nt	-24%	nt	nt	3%
CCOc1ccc(-n2c(N)c(C(=O)NCc3ccco3)sc2=S)cc1	-3%	22µM*	-21%	-16%[46.1 µM]	32µM*	-10%
Cc1c(C(=O)O)sc2ncnc(N3CCCCC3C)c12 (stereo not given)	11%	2%	15%	22%[46.1 µM]	18µM*	7%
Cc1noc(NS(=O)(=O)c2cccc3c(N(C)C)cccc23)c1C	3%	-14%	-4%	nt	?	-11%
Cc1nn(C)c(Oc2cccc(C(F)(F)F)c2)c1C=O	3%	7%	4%	-3%	nt	-1%
O=C(O)c1ccc2c(c1)C(=O)/C(=C/c1ccccc1)C2=O	0%	-15%	-17%	-11%	13µM*	?
Cc1occc1-c1nnc(SCC(=O)N2CCc3ccccc32)o1	-7%	0.79µM*	8%	-8%[46.1 µM]	-12%	0%
Cc1cccc(OCCn2c(-c3ccc(Cl)cc3)nc3ccccc3c2=O)c1C	-1%	nt	-1%	nt	nt	0%
O=c1[nH]c2cc(Cl)c(Cl)cc2[nH]c1=O	?	-7%	-26%	-6%[46.1 µM]	?	?
COc1ccc(CN2CCC(N(CCc3ccccc3)Cc3ccccc3)CC2)c(OC)c1	-12%	?	-12%	7.9µM*	nt	-11%
Cc1ccc(C)c(Nc2ncccc2C(=O)NCc2cccs2)c1	-6%	-9%	?	-44%	25µM*	-12%
O=S(=O)(NC1CCc2ccccc21)c1ccc(S(=O)(=O)N2CCCC2)cc1 (stereo not given)	1%	14µM*	-24%	?	-7%	-17%
Cc1onc(-c2ccccc2)c1C(=O)NC(=S)NNC(=O)c1cccnc1	-10%	?	-14%	3%	-6%	-15%
N#CC1(c2ccc(NC(=O)c3ccccc3F)cc2)CCCC1	0%	5µM*	-19%	-12%[46.1 µM]	-30%	-13%
Nc1cc([N+](=O)[O-])ccc1Nc1ccccc1	?	-1%	?	-34%	nt	16µM*
N#CC1=C2N=C(N)c3c(sc4c3CCCCC4)N2C2=C(C(=O)CCC2)C1c1ccccc1 (stereo not given)	15%	5µM*	?	-30%[46.1 µM]	-10%	?
NC(=O)c1cccc2ccccc12	9%	nt	6%	8%	nt	2%
Cc1ccccc1C(=O)Nc1ccc2nc(N3CCCCC3)cc(C)c2c1	11%	nt	?	nt	nt	?
CC(C)C(C)C	nt	25%	nt	nt	2%	nt
N#Cc1ccccc1Oc1ccccc1C=O	8%	-10%	-8%	-15%	nt	-9%
Cc1c(C(=O)N(Cc2ccc(N(C)C)cc2)Cc2ccco2)oc2cc(Br)ccc12	?	nt	?	nt	nt	-17%
